SMILES strings stand for the structures. Hit rate of the full screen: of about 1,200 compounds, about 600 (50%) were called active. Cut-off read from the data, not from the text of the source: active = inhibition above about 42%; inactive = the rest. The set was probably picked from earlier hits. This is one part of the list. Entries with a potency or affinity are not part of this list.

The test deals with SUMO-conjugating enzyme UBC9 (Homo sapiens) (UniProt P63279). Briefly: blockers of UBC9-mediated SUMO conjugation – biochemical, AlphaScreen, SUMOylation inhibitor project, confirmation (AID 2018). The following applies: AlphaScreen in vitro SUMOylation assay; at 35 µM; active compounds read high. In general terms: Alpha assays give light when donor and acceptor beads are brought close together.
Chain of SUMO-conjugating enzyme UBC9 (Homo sapiens) (P63279 whole entry, looked up): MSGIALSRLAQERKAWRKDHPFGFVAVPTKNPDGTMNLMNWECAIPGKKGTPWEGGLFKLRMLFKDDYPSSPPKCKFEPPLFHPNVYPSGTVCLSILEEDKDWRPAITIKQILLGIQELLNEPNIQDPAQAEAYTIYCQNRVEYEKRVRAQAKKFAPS
As a reminder, the inhibition is the change of the read-out against control, counted positive when it falls. For `O=[N+]([O-])c1c(NCc2ccccc2)cc(N2CCc3ccccc3C2)c2nonc12`, the inhibition was 38.5% (inactive).

With `CN(C)CCNS(=O)(=O)c1ccc2c3c(cccc13)C(=O)N2`, the inhibition is 15.4% (inactive).

Turning to `C=CCOc1c(Cl)cc(CNc2ccc3[nH]c(=O)[nH]c3c2)cc1OC`, the inhibition was 41.5% (inactive).

As to `CCOc1cc(NC(=S)NCc2ccco2)c(OCC)cc1NC(=O)CC`, the inhibition is -0.7% (inactive).

Turning to `CCC(=O)OCCNc1cc(Sc2nccn2C)c2nonc2c1[N+](=O)[O-]`, the inhibition was 24.5% (inactive).

Take `N#Cc1c(-c2ccco2)cc(-c2cccnc2)nc1N`: the inhibition is 26.7% (inactive).

Consider `O=C(c1csc(Nc2cccc3ccccc23)n1)N1CCCC1`, for which the inhibition is 19.2% (inactive).

For the compound `Cc1cccc(C(=O)NC2C(=O)NNC2c2ccc(Cl)cc2)c1` (stereo unspecified), the inhibition is 69.8% (active).

Regarding `CCOC(=O)COc1nc(-c2ccco2)cc(-c2ccco2)c1C#N`, the inhibition is -28.4% (inactive).

As for `O=C(Cc1cc(=O)oc2cc(O)ccc12)NCC1CCC(C(=O)O)CC1` (stereo unspecified), the inhibition is 6% (inactive).

As to `Cc1ccc(S(=O)(=O)NNC(=S)Nc2c(Cl)cccc2Cl)cc1`, the inhibition was -0.4% (inactive).

On to `Cc1[nH][nH]c(=O)c1C(c1ccc(-c2cccc(Cl)c2)o1)c1c(C)[nH][nH]c1=O`, for which the inhibition is 101% (active).

As to `Cc1ncc(CO)c(/C=N/NC(=O)c2cc(O)c(O)c(O)c2)c1O`, the inhibition is 99.6% (active).

Take `O=C1Nc2ccc(C(F)(F)F)cc2N2CCCC12` (stereo unspecified): the inhibition is 46.5% (active).

`O=[N+]([O-])c1ccc(C=Nc2ccc(Cl)c([N+](=O)[O-])c2)s1`: the inhibition was 98.4% (active).

As to `COc1ccc(N(C)C(=O)Nc2ccc3nsnc3c2)cc1`, the inhibition is 7.7% (inactive).

For the compound `O=C1C=C(O)c2cccc(O)c2C1=O`, the inhibition was 39.2% (inactive).

For `Cc1ccc(C)c(S(=O)(=O)C(C#N)c2nc3ccccc3nc2N2CCOCC2)c1` (stereo unspecified), the inhibition was 9.2% (inactive).

For `O=[N+]([O-])c1cc2c(cc1/C=N/n1c(-c3ccccn3)n[nH]c1=S)OCO2`, the inhibition is 82.5% (active).

In the case of `COc1ccc(OC)c(S(=O)(=O)NCCc2cn3ccsc3n2)c1`, the inhibition is 44.5% (active).

Consider `C/C(=C\C(=S)Nc1ccccc1)Nc1cccc2ccccc12`, for which the inhibition was 29.8% (inactive).

As for `CC(=O)c1ccc2cccc3c2c1N=CN3C`, the inhibition is 13.7% (inactive).

Regarding `O=C(O)CCC(=O)Nc1ccccc1C(=O)Nc1ccccc1`, the inhibition was -5.9% (inactive).

As for `O=C(CSc1nnc(-c2ccco2)c(-c2ccco2)n1)c1ccccc1`, the inhibition was 76.2% (active).

As for `C=CCn1c(N)c(C(=O)OC(C)(C)C)c2nc3ccccc3nc21`, the inhibition is 5.9% (inactive).

`Cc1ccoc1C(=O)NCCCNC(=O)c1occc1C`: the inhibition is 56.7% (active).

(Values after PubChem BioAssay AID2018 (Sanford-Burnham Center for Chemical Genomics, 2009).)
